# Laboratory results published in PubChem BioAssay AID743195 (National Center for Advancing Translational Sciences (NCATS), 2013).
# The list shows a part of the results. Results filed as inconclusive are left out. Active and inactive are the calls of the source. Calls come from the whole dose curve; as a rule, active = well fitted inhibition curve with a large enough effect; inconclusive = small, poorly fitted or top-dose-only effect; inactive = no such curve, though single readings can be large or run the other way.
# Target: Aldehyde dehydrogenase 1A1 (Homo sapiens) (UniProt P00352)
# Sequence (P00352 whole entry, looked up): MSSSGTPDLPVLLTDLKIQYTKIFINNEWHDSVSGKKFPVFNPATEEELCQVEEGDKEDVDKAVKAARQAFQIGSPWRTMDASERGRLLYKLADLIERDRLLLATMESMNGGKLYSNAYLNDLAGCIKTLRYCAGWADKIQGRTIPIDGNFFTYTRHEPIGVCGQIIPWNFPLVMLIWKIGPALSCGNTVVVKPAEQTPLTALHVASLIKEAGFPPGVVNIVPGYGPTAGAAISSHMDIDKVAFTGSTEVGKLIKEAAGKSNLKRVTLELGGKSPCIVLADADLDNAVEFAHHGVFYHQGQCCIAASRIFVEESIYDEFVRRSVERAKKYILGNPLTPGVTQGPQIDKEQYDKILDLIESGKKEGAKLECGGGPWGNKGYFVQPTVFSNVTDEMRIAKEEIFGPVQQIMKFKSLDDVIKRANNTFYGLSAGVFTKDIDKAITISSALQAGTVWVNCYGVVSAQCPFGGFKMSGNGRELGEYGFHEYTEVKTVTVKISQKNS
# Test: Extended Characterization of HPGD Inhibitors: Counterscreen Against ALDH1A1
# Details: recombinant ALDH1A1, NADH fluorescence, propionaldehyde/NAD+
# Text: The central role of HPGD is to inactivate prostaglandins such as prostaglandin E2 (PGE2) or prostaglandin D2 (PGD2). These prostaglandins are involved in a number of processes, including inflammation, differentiation, and cellular signaling, which makes HPGD an important target for pharmacological intervention. Aldehyde dehydrogenase 1 family, member A1 (ALDH1A1) catalyzes the NAD+ dependent oxidation of a variety of endogenous and exogenous aldehydes to the corresponding carboxylic acids. The enzyme is the critical step in the metabolic activation of retinoic acid, which plays an essential role as a nuclear receptor ligand. […] ALDH1A1 shares some homology with HPGD, and it served as a suitable anti-target of HPGD to determine chemical probe selectivity. The assay system is similar to the HPGD primary screening protocol. Inhibition of ALDH1A1 activity was screened by utilizing propionaldehyde as an electron donor and NAD+ as an electron acceptor/cofactor. An increase in the fluorescence intensity due to conversion of NAD+ to NADH was used to measure the enzyme activity. NIH Chemical Genomics Center [NCGC] NIH Molecular Libraries Probe Centers Network [MLPCN] MLPCN Grant: MH084681 Assay Submitter (PI): Structural Genomics Consortium
# 3 uL of enzyme (final concentration 50 nM) or buffer were dispensed into a 1,536-well solid-bottom black plate (Greiner Bio One, Monroe, NC) followed by pin-tool transfer (23 nL) of compound (final concentration range 324 pM to 57.2 uM) and control (Bay 11-7085 (CID-5353432), final concentration range 1.31 nM to 2.86 uM). Samples were incubated (RT, protected from light) for 15 minutes followed by a 1 uL substrate addition of NAD+ and Propionaldehyde (final concentrations of 1 mM and 80 uM, respectively). Plates were centrifuged at 1,000 rpm for 15 seconds, then read in kinetic mode on a ViewLux High-throughput CCD imager (Perkin-Elmer) equipped with standard UV fluorescence optics (340 nm excitation, 450 nm emission) for 10 minutes at 5 minute intervals. Data were normalized (Read […] - Read 10 min) against no-enzyme (positive) and enzyme-containing (neutral) wells.
row,Structure (SMILES),Potency
1,FC(F)(F)c1cccc(N2CCN(C(=S)Nc3ccncc3)CC2)c1,27.1 µM (active)
2,Cc1cc(C)nc(NC(=S)N2CCN(c3ccc(Cl)cc3C(F)(F)F)CC2)c1,7.64 µM (active)
3,Cc1cc(C)nc(NC(=S)N2CCN(c3cccc(C(F)(F)F)c3)CC2)c1,15.2 µM (active)
4,Cc1ccc(N2CCN(C(=S)Nc3cc(C)ccn3)CC2)cc1,3.83 µM (active)
5,COc1cccc(NC(=S)N2CCN(c3ccc(Cl)cc3Cl)CC2)n1,1.08 µM (active)
6,COc1ccnc(NC(=S)N2CCN(c3ncc(C(F)(F)F)cc3Cl)CC2)c1,1.92 µM (active)
7,COc1cccc(NC(=S)N2CCN(c3ccccc3C(F)(F)F)CC2)n1,2.15 µM (active)
8,Cc1cc(C)nc(NC(=S)N2CCN(c3ccc(Cl)cc3F)CC2)c1,4.82 µM (active)
9,Cc1cc(C)nc(NC(=S)N2CCN(c3ccc4nonc4c3)CC2)c1,12.1 µM (active)
10,Cc1cc(C)nc(NC(=S)N2CCN(c3cccc(C#N)c3)CC2)c1,3.83 µM (active)
